The list is not random: actives were taken first. Their share in the collection is about 11%.
Pf growth 96h = Primary qHTS for delayed death inhibitors of the malarial parasite plastid, 96 hour incubation. P. falciparum luciferase reporter growth, 96 h. Potency, µM (series often up to 28.7 µM), most hits filed as inhibitors. 320,000 tested, 6.9% active. AID 504834, 2011
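P. falciparum expressing integrated firefly luciferase, in erythrocytes at 2% hematocrit, 0.05% parasitemia, incubated with compounds 96 h at 37 C, 5% CO2. Growth inhibition read as loss of luminescence; two-generation exposure targets delayed-death apicoplast inhibitors.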
HCV inh = qHTS Assay for Inhibitors of Hepatitis C Virus (HCV) | Huh7.5.1 HCVcc-Cre infection, luciferase reporter, 44 h | Potency, µM (series often up to 41.8 µM), usual class: inhibitors | 340,000 tested, 3.4% active
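Infectious HCV cell culture screen: compound-treated cells (1,000/well, pre-plated 4 h) are infected with HCVcc-Cre at roughly 0.5 moi and grown 44 h. Infection is quantified by luciferase signal after 15 min substrate incubation at room temperature.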
AmpC inh no detg = qHTS Inhibitors of AmpC Beta-Lactamase (assay without detergent); P00811; AmpC nitrocefin hydrolysis, absorbance 480 nm, 0.0001% Triton; Potency, µM (doses to about 57.1 µM), hits mostly inhibitors; 330,000 tested, 0.52% active; AID 485341, 2010; note: nearly all actives have a fitted effect of over 20% in size
Target sequence (P00811 whole entry, looked up): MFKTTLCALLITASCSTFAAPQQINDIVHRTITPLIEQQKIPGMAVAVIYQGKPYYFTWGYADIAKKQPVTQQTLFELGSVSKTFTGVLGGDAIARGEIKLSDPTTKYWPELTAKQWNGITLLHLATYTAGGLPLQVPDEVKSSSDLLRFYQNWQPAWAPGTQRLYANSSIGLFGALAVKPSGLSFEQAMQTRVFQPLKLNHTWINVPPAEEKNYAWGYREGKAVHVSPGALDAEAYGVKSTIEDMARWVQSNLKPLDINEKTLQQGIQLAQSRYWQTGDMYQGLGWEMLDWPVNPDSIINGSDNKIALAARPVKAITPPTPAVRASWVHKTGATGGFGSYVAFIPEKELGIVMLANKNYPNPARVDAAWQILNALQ
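AmpC (5.3 nM in the dispensed reagent) in 20 mM phosphate pH 7.0 with 0.01% (detergent screen) or 0.0001% Triton X-100 was preincubated with compounds for 15 min at room temperature. Nitrocefin was then added from an 800 uM solution, and hydrolysis was followed at 480 nm.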
AmpC detergent = qHTS Inhibitors of AmpC Beta-Lactamase (assay with detergent). P00811. AmpC hydrolysis of nitrocefin, absorbance 480 nm, 0.01% Triton. Potency, µM (series often up to 114 µM), actives largely listed as inhibitors. 370,000 tested, 0.041% active; note: nearly all actives have a fitted effect of over 25% in size
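20 mM phosphate pH 7.0 + 0.01% (detergent screen) or 0.0001% Triton X-100; 5.3 nM AmpC reagent; cpd preinc 15 min RT; nitrocefin (800 uM stock) to start; A480 q20 s × 4 min; Activity was normalised to no-enzyme and no-compound control wells.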
Pf growth 48h = Primary qHTS for delayed death inhibitors of the malarial parasite plastid, 48 hour incubation; Potency, µM (titrated, usually from 28.7 µM), hits mostly inhibitors; 310,000 tested, 5.9% active; P. falciparum luciferase growth in erythrocytes, 48 h
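Cell-based growth assay: transgenic P. falciparum expressing firefly luciferase, cultured in red cells within RPMI 1640 containing 0.5% w/v Albumax, 24 mM bicarbonate and gentamycin. A drop in luciferase activity indicates inhibition.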
AMA1-RON2 inh = qHTS for Inhibitors of AMA1-RON; Towards Development of Antimalarial Drug Lead: Primary Screen. Plasmodium falciparum AMA1 (3D7) - RON2 peptide interaction. AlphaScreen AMA1-biotinylated RON2 peptide binding. Potency, µM (highest dose often 58.2 µM), hits mostly inhibitors. 360,000 tested, 0.2% active; note: nearly all actives have a fitted effect of over 45% in size
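AMA1 (3D7) with his tag at 25 nM final met compounds first, then biotinylated RON2 peptide at 25 nM; detection used donor plus acceptor beads, 10 µg/mL apiece, read by AlphaScreen after 30 min at room temperature.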
Large screens that a line does not name were inactive. Calls come from the whole dose curve; as a rule, active = well fitted curve in the direction sought with a large enough effect; inconclusive = small, poorly fitted or top-dose-only effect, or another doubt; inactive = no such curve, though single readings can be large; an effect the other way counts as inactive or inconclusive.

CCc1ccc(NC(=O)CC2C(=O)N(c3cccc(C)c3)C(=O)N2Cc2ccco2)cc1 (centres undefined)	none (no result: Pf growth 96h, HCV inh, AmpC inh no detg, Pf growth 48h, AMA1-RON2 inh)
CCSc1nc2ccccc2c(OCc2ccccc2Cl)c1C(=O)OC	none (no result: Pf growth 96h, HCV inh, AmpC inh no detg, Pf growth 48h, AMA1-RON2 inh)
O=C(CSc1ccccc1)NCCc1ccc(F)cc1	Pf growth 96h 3.29µM
COc1ccc(N2CCN(C(=O)CCCCCn3c(=S)[nH]c4cc5c(cc4c3=O)OCO5)CC2)cc1	Pf growth 96h inconclusive, Pf growth 48h inconclusive
CN1CCN(C2=Cc3ccccc3Sc3cc(F)ccc32)CC1	HCV inh inconclusive, Pf growth 48h inconclusive, AMA1-RON2 inh inconclusive
Cn1c(NCc2ccccc2)nc2c1c(=O)n(Cc1ccccc1)c(=O)n2C	Pf growth 96h 3.7µM, Pf growth 48h 7.38µM
NS(=O)(=O)c1ccc(O)c(N2C(=O)c3cccc4c(C(=O)c5ccccc5)ccc(c34)C2=O)c1	AmpC inh no detg 10µM (no result: HCV inh, AMA1-RON2 inh)
COc1ccc(CNC(=O)CSCc2nc(-c3ccccc3C)oc2C)cc1	none (no result: Pf growth 96h, HCV inh, AmpC inh no detg, Pf growth 48h, AMA1-RON2 inh)
Cc1ccnc(SCCn2c(N3CCN(c4ccccc4)CC3)nc3c2c(=O)[nH]c(=O)n3C)n1	Pf growth 96h 4.7µM (no result: Pf growth 48h)
O=C1CS/C(=N\N=C\c2ccco2)N1c1ccccc1	none
CCOC(=O)c1nn(-c2ccccc2)c(=O)c2c(N)scc12	AmpC detergent inconclusive
CCOC(=O)Nc1cccc2ccccc12	none (no result: Pf growth 48h)
CC1CCCCC12NC(=O)N(CC(=O)OCc1ccccc1F)C2=O (centres undefined)	none (no result: Pf growth 96h, AmpC detergent, Pf growth 48h)
CC(C)c1nc(N2CCN(C(=O)c3ccco3)CC2)c2c3c(sc2n1)CCCC3	HCV inh 22µM, Pf growth 48h 10µM
Nc1scc2c(C(=O)N/N=C/c3ccc(Cl)cc3)nn(-c3ccccc3)c(=O)c12	Pf growth 96h 5.2µM, Pf growth 48h inconclusive
CN(Cc1cccc2cnccc12)C(=O)c1cc(COc2ccc(F)cc2Cl)on1	HCV inh 10µM, AmpC detergent inconclusive, Pf growth 48h inconclusive
CNc1sc(C(=O)c2ccccc2F)c(N)c1-c1nc2ccccc2s1	Pf growth 96h inconclusive, HCV inh 13µM (no result: Pf growth 48h)
CCOc1ccc(OCC)c(NS(=O)(=O)c2cc(-c3onc(C)c3C)ccc2OC)c1	none (no result: Pf growth 96h, HCV inh, AmpC inh no detg, Pf growth 48h, AMA1-RON2 inh)
Cc1cc(C(=O)CN2C(=O)NC(C)(c3cccc(Br)c3)C2=O)c(C)n1Cc1ccco1 (centres undefined)	HCV inh inconclusive, Pf growth 48h 1.5µM
CCCc1ccc(C(=O)O)cc1	Pf growth 96h inconclusive (no result: HCV inh, AmpC inh no detg, AmpC detergent, AMA1-RON2 inh)
COc1ccc(CNc2nc3c(c(=O)n(Cc4ccc(F)cc4)c(=O)n3C)n2C)cc1	HCV inh inconclusive, Pf growth 48h 9.28µM
Cc1ncc(CNC(=O)N(CCCl)N=O)c(N)n1	HCV inh 2.8µM, AmpC detergent inconclusive
CCOC(=O)C1=C(C)N(C[C@@H]2CC[C@@H](Cc3ccc(-c4ccccc4)cc3)O2)C(=O)NC1c1ccc(C(F)(F)F)cc1 (some centres undefined)	none (no result: Pf growth 96h, AmpC detergent, Pf growth 48h)
CCOC(=O)c1[nH]c(C)c(CCC(=O)NC(C)c2ccccc2)c1C (centres undefined)	none (no result: Pf growth 96h, HCV inh, AmpC inh no detg, Pf growth 48h, AMA1-RON2 inh)
O=CN1CCN(C(=O)COc2ccc(Cl)cc2Br)CC1	AmpC detergent inconclusive
COc1ccc(N2CCN(C(=O)COc3ccc4ccccc4c3)CC2)cc1	Pf growth 96h 9.28µM
O=C(COc1ccccc1Cl)N1CCCC(N2CCN(c3ccc(F)cc3)CC2)C1 (centres undefined)	Pf growth 96h 8.28µM, HCV inh inconclusive, Pf growth 48h 11.7µM
